PINK1 modulator: changes PINK1 expression | AID 624263 | 0.2% of 410,000 active | PINK1 immunofluorescence, high-content cytometry, 24 h | Potency, µM (titrated, usually from 76.6 µM), without a hit: top-dose activation (PINK1 increase), usual class: activators; active means well fitted activation curve with a large enough effect; inconclusive means small, poorly fitted or top-dose-only effect; cell line not stated here; further: % of control where 0% means no effect; nearly all actives have a fitted effect of over 65% in size
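Readout is PINK1 immunofluorescence, quantified alongside mitochondrial, cell and nuclear markers by laser-scanning microplate cytometry. Cells from a stable line were exposed to compound titrations (5 concentrations) for 24 hours, with CCCP controls.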
Nrf2 block: Nrf2 pathway inhibition. A549 ARE-Fluc reporter, luciferase luminescence, 18-24 h. Potency, µM (top dose mostly 46 µM), inactives show at the highest dose activity change, negative = inhibition, most hits filed as inhibitors. 2.1% of 360,000 active; further: on the % scale 0 is the no-effect control and ±100 the full control effect; nearly all actives have a fitted effect of over 60% in size
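A549 ARE_Fluc cells, 5000/well, 5% FBS OPTI-MEM; compounds in dose-response, 18-24 h at 37 °C/5% CO2; CellTiter-Fluor viability read (Ex 405/Em 525), then BugLite luciferase luminescence = Nrf2 activity.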
Epigenetic reg: derepresses silenced GFP reporter in murine cells | Potency, µM (highest dose often 53.9 µM), without a hit: top-dose GFP activation, actives largely listed as activators | 0.2% of 280,000 active | murine LDR cells, GFP reporter derepression, 30 h; further: % of control where 0% means no effect; nearly all actives have a fitted effect of over 60% in size
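Murine LDR cells bearing a silenced CMV-driven GFP reporter were exposed to compound for 30 h at 37 C. After PBS washes, GFP-positive cells (20-120 um objects) counted by laser-scanning microplate cytometry.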
A549 tox: kills or reduces viability of A549 cells in Nrf2 counter-screen; A549 ARE-Fluc cells, CellTiter-Fluor viability, 18-24 h; Potency, µM (series often up to 46 µM), without a hit: at the highest dose activity change, negative = cytotoxicity, hits mostly inhibitors; 0.16% of 390,000 active; AID 504648; further: on the % scale 0 is the no-effect control and ±100 the full control effect
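Cytotoxicity counterscreen: CellTiter-Fluor fluorescence was measured in A549 ARE_Fluc cells after 18-24 h of compound exposure in a concentration series. The subsequent BugLite luminescent read reports ARE-luciferase activity.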
Nrf2 ARE act: activates Nrf2 signaling; AREc32 ARE-luciferase reporter (MCF7-derived line), luminescence, 24 h; 0.31% of 410,000 active; Potency, µM (series often up to 46.1 µM), for inactives: top-dose activation, usual class: activators; further: % of control where 0% means no effect; nearly all actives have a fitted effect of over 65% in size
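Each well held 1000 AREc32 cells, which were incubated with compound for 24 hr at 37 deg C after overnight attachment, and ARE reporter activity was quantified by firefly luciferase luminescence.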
Starred values were filed as active, the others as inactive; ? = inconclusive; / = no result given; [ ] = remark or other dose. Shown are actives, neighbours in structure and some others; about 2.4% of the full set was active somewhere. Unless noted, the call rests on the fitted dose curve; in most records, active means well fitted curve in the direction sought with a large enough effect; inconclusive means small, poorly fitted or top-dose-only effect, or another doubt; inactive means no such curve, though single readings can be large; an effect the other way counts as inactive or inconclusive. Potency means the concentration at half of the fitted maximal effect.

SMILES	PINK1 modulator	Nrf2 block	Epigenetic reg	A549 tox	Nrf2 ARE act
Cc1cc(NC(=O)/C(C#N)=C/c2ccc(-c3cccc(C(F)(F)F)c3)o2)n(-c2ccccc2)n1	11%	-22%	?	-7%	3%[9.22 µM]
Cc1ccc(C)c(S(=O)(=O)NCc2ccc(C(=O)N3CCC(Cc4ccccc4)CC3)cc2)c1	18%[38.3 µM]	16µM*	0%	-11%[1.84 µM]	2%
CCOc1ccc(CN(C)C(=O)c2ccc3c(c2)NC(=O)C(C)S3)cc1OC (stereo unspecified)	-2%	16µM*	/	-19%	6%
COc1cc(/C=N/N=C(/N)c2nonc2N)cc(Br)c1OCc1cccc(C)c1	3%	21µM*	-1%	-21%	0%
C(/Oc1ccccc1)=C1\Nn2c(nnc2-c2cc(-c3ccccc3)n[nH]2)S1	1%	1%	/	2%	/
COc1ccc(/C(C)=N/Nc2nc(C)cc(-c3ccccc3)n2)cc1	4%	15µM*	/	-14%	3%
N#C/C(=N\Nc1ccc(Cl)cc1)C(=O)c1ccccc1	?	15µM*	-2%	16µM*	11%
CCN(c1cccc(C)c1)S(=O)(=O)c1nnc(NC(=O)c2ccccc2Cl)s1	-1%	?	1%	20%	0%
CCCCCN1C(C(=O)c2ccccc2)=C(OC(=O)CC)c2ccccc2S1(=O)=O	22%	5.8µM*	-1%	?	-2%
Cc1ccc(NS(=O)(=O)c2cc(C(=O)Nc3cccc([N+](=O)[O-])c3)ccc2C)cc1	?	?	2%	?	2%
CC(=O)N1CCN(c2ccc(NCc3ccc(F)cc3)cc2)CC1	2%	?	1%	-3%	3%
CCC(NC(=S)NCc1ccc(F)cc1)c1ccc(C(C)C)cc1 (stereo unspecified)	16µM*	?	/	-11%	2%
N=c1ccn2c(n1)O[C@@H]1[C@H](O)[C@H](CO)O[C@@H]12	/	/	8%	/	/
C/C(=N\NC(=S)NCC(C)(C)C)c1cc(F)cc(F)c1O	?	23µM*	1%	?	10µM*
COc1ccc(O)c(CN2CCC3(CCC(CNC(=O)C4CCCO4)O3)CC2)c1 (stereo unspecified)	-1%	/	/	/	/
CCOc1cc(/C=N/NC(N)=S)cc(Br)c1OCc1ccccc1C	10%	?	2%	-17%	5%
CN1C(=O)CSc2ccc(NC(=O)N3CCN(c4ccccn4)CC3)cc21	5%	?	0%	-1%	9%
Cc1cc2c(s1)c1cnn(Cc3cc(F)ccc3C)c(=O)c1n2C	/	5%	/	-2%	/
OCCCn1c(-c2ccccc2)csc1=Nc1ccccc1	1%	-17%	1%	5%	7%
COCCNC(=O)Cn1c(=O)c2cccn2c2ccc(F)cc21	0%	-14%	1%	-8%	1%
CC1(C)OC(=O)C2(Cc3ccc(Cl)cc3N3CCCCC32)C(=O)O1 (stereo unspecified)	1%	0%	/	-4%	/
Cc1nc(N2CCN(Cc3ccccc3)CC2)nc2c1C(=O)CC(c1ccco1)C2 (stereo unspecified)	?	?	-1%	-4%	-1%
CCCCOC(=O)c1ccc(NC(=O)/C(C#N)=C/c2ccc(C)o2)cc1	2%	-4%	10µM*	-2%	1%
O=C(CSc1ccc(-c2ccncc2)nn1)c1ccc(Cl)cc1	5%	5%	2%	1%	0%
COC(=O)c1scc(S(=O)(=O)C(C)C)c1N/N=C(\C#N)C(=O)c1ccc(Cl)cc1	40µM*	?	0%	-10%	9%
SMILES	PINK1 modulator	Nrf2 block	Epigenetic reg	A549 tox	Nrf2 ARE act
COc1ccc(-n2c(-c3ccccc3F)nc3c(cnn3-c3ccc(C)cc3)c2=O)cc1	4%	-6%	-1%	-2%	4%
Cc1[nH]n(-c2ccccc2)c(=O)c1C(=O)c1ccc([N+](=O)[O-])cc1	2%	?	0%	-9%	0%
Cc1ccccc1C1(CC(=O)N2CCOCC2)CC(=O)N(Cc2cccnc2)C1=O (stereo unspecified)	-1%	/	/	/	/
O=c1cc(COc2ccccc2[N+](=O)[O-])nc2sccn12	6%	4%	?	-3%	8.9µM*
CC(=O)Nc1ccc(N2CCOCC2)c(S(=O)(=O)Nc2ccccc2Cl)c1	0%	/	/	/	0%
COc1ccc(CN2CCN(S(=O)(=O)c3ccc(NC(C)=O)cc3)CC2)cc1	-1%	16µM*	2%	-12%	-1%
CCc1cc2c(s1)c1cnn(Cc3ccccc3F)c(=O)c1n2C	/	?	/	9%	/
Cc1c(C(=O)NCC2(N3CCOCC3)CCCCCC2)cnn1-c1nccc(-c2ccccc2F)n1	-1%	/	/	/	/
CCOC(=O)c1c(C)oc2nc(C)nc(NCCc3ccc(OCC)cc3)c12	-1%	23µM*	0%	-3%	1%
Cc1ccc(OCC(=O)NNc2c3ccccc3nc3ccccc23)cc1	-1%	18µM*	-1%	?	0%[9.22 µM]
COc1ccc(OC)c(-n2nnnc2SCC(=O)Nc2ccc(C(=O)N3CCCCC3)cc2)c1	-4%[38.3 µM]	18µM*	-1%	-13%	2%
CC(=O)NC(c1ccco1)c1ccc2cccnc2c1O (stereo unspecified)	0%	16µM*	?	-19%	-1%
CCN(c1ccc(OC)cc1)S(=O)(=O)c1ccc2[nH]c3c(c2c1)CCCCC3	25µM*	?	-1%	?	0%
O=C(Cc1nc2ccccc2[nH]1)c1cccc([N+](=O)[O-])c1	14µM*	?	0%	16%	3%
O=C(COc1ccccc1C(=O)Nc1cccc([N+](=O)[O-])c1)Nc1ccc(Br)cc1	1%	/	/	/	/
COc1ccc(CNC(=O)C(=O)NCC(c2cccs2)S(=O)(=O)c2cccs2)cc1 (stereo unspecified)	1%	/	4%	0%	0%
CCOC(=O)C1Nc2c(F)cc(C)cc2C2c3ccccc3CC12 (stereo unspecified)	16%	-14%	/	13%	11µM*
CCOc1ccc(CNC(=O)c2cccc(NC(=O)N3CCSc4ncccc43)c2)cc1	1%	?	0%	2%	3%
CC1CN(Cc2cccn2-c2ncccn2)Cc2cc(Cl)ccc2O1 (stereo unspecified)	1%	/	/	/	/
Cc1coc(NC(=O)CSc2nc(-c3ccncc3)cc(C(F)(F)F)c2C#N)n1	?	4%	13µM*	-9%	0%
CC(C)OC(=O)NCCOC(=O)Nc1cccc(Cl)c1	2%	-7%	1%	0%	0%
CCCCn1c(CCC)nc([N+](=O)[O-])c1Sc1ccc(Cl)cn1	-1%	?	1%	1%	11µM*
CCNc1ncc2nc(-c3cccs3)c(=O)n(-c3ccc(OC)cc3)c2n1	9%	/	/	/	/
Cc1cc2c3c(c1)C(C)(c1ccccc1)CC(C)(C)N3C(=O)C21C(C#N)=C(N)OC2=C1C(=O)CC(C)(C)C2 (stereo unspecified)	-4%[38.3 µM]	-81%	8%	-17%	0%
O=C(NCC1CCC2(CCN(Cc3c[nH]c4ccccc34)CC2)O1)C1CCOCC1 (stereo unspecified)	-1%	/	/	/	/
